From PubChem BioAssay AID2098 (Broad Institute, 2009)
Among all 300,000 compounds or so, about 2,300 (0.77%) were called active. This excerpt belongs to a sample that is enriched for actives. Values without a mark were called inactive.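 How the source made its calls: active means more than half of replicate wells show activity change below -50%, luminescence cut by over half; inconclusive means some wells, but at most half, below -50%; inactive means no replicate well below -50%.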

experiment: blocking HSF1-driven luciferase expression – cell-based, NIH3T3, luminescence, primary screen (AID 2098); conditions: NIH3T3-HGL HSE-luciferase, MG132-induced, luminescence 8 h; hits give low values; screened at 7.5 µM (by protocol);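 further: luciferase reports HSF-1 transcriptional activity via heat shock element; 0% = median of DMSO wells and -100% = zero luminescence signal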

Compound	activity change, negative = inhibition
Cc1ccc(C)c(NC(=S)NCC(c2cccnc2)N2CCOCC2)c1 (stereo not drawn)	-6.11%
COc1ccc2[nH]c(=O)c(CN(Cc3cccnc3)S(=O)(=O)c3ccccc3F)cc2c1	-52.3% (active)
Brc1ccc2nc(N3CCCC3)sc2c1	22%
COc1ccc(Sc2nc(-c3ccccc3)ncc2OC)cc1	-4.54%
CCC(=O)N(Cc1cc2cc(OC)ccc2[nH]c1=O)c1ccccc1C	-6.72%
COc1ccc(Nc2ncnc3sc(-c4ccccc4)cc23)c(OC)c1	-2.06%
Cc1nc2ccccc2n1CC(O)c1ccccc1 (stereo not drawn)	-6.27%
O=C(NC1CCCCC1)c1ccc(CNc2c(N3CCOCC3)c(=O)c2=O)cc1	-0.199%
COc1ccc2c(c1)CCNC2Cc1ccc(OC)c(O)c1 (stereo not drawn)	0.52%
CCOc1cc(NS(=O)(=O)c2ccc(OC)cc2)c(OCC)cc1NC(C)=O	-13.5%
COc1ccc(S(=O)(=O)N2CCCC2CNC(=O)C(=O)NC2CC2)cc1 (stereo not drawn)	-3.82%
O=C(CCl)Nc1ccc(Sc2ccc(NC(=O)CCl)cc2)cc1	-61.6% (active)
NS(=O)(=O)c1ccc(CCNC(=O)CN2C(=O)c3ccccc3S2(=O)=O)cc1	-3.35%
COc1ccc(C)cc1NC(=O)CSc1nnc2ccc(-c3ccccn3)nn12	-4.51%
COc1ccc2oc(C(=O)OCC(=O)N(CC(C)C)c3c(N)n(Cc4ccccc4)c(=O)[nH]c3=O)c(C)c2c1	1.6%
COc1cccc(NC(=O)C2CCCN(c3ncnc4c3nc3n4CCCCC3)C2)c1 (stereo not drawn)	-3.75%
S=c1[nH]c(-c2cccs2)cn1-c1ccccc1	2.33%
O=C(Nc1cccc2c1CCCC2)c1ccc(F)cc1	-2.27%
CC(Oc1ccc(F)cc1)C(=O)Nc1ccccc1C(=O)NC1CC1 (stereo not drawn)	5.48%
Cc1cc(C(=O)Cn2cnc3cc([N+](=O)[O-])ccc3c2=O)c(C)n1CC1CCCO1 (stereo not drawn)	3.88%

Compound	activity change, negative = inhibition
Nc1ccc(C(=O)N2CCN(S(=O)(=O)c3ccc(Cl)cc3)CC2)cc1[N+](=O)[O-]	3.46%
COc1ccc(CCNC(=S)N2CCN(S(=O)(=O)c3ccc(F)cc3)CC2)cc1	-3.63%
CCc1ccccc1NC(=O)CSc1nnc(-c2ccncc2)o1	-75.8% (active)
COc1ccc(NC(=O)Cn2c(=O)n(Cc3ccco3)c(=O)c3ccccc32)cc1	-89% (active)
O=C(NCCCn1ccnc1)C(=O)NCC1OCCN1S(=O)(=O)c1cc(F)ccc1F (stereo not drawn)	-87.4% (active)
CCCCC(CC)CNC(=O)CCCCn1c(=O)[nH]c2ccsc2c1=O (stereo not drawn)	1.08%
CN(C)S(=O)(=O)c1ccc(N2CCCC2)c(C(=O)Nc2ccc(Br)cc2F)c1	0.082%
CCc1ccnc(NC(=O)Nc2ccc(OCc3ccccc3)cc2)c1	-11.4%
Nc1cccnc1Sc1ccccc1	-0.323%
CCOc1ccc(S(=O)(=O)NCCC(=O)N2CCCCCCC2)cc1	1.97%
COc1cc(OC)c(C(=O)NC2CCCCCC2)cc1OC	2.19%
O=C(Nc1cccc2ncccc12)C(Cl)(Cl)Cl	-59.5% (active)
Cc1ccn2c(=O)nc(SCC(=O)NCc3ccc(F)cc3)nc2c1	4.59%
CSc1ncccc1C(=O)NC1CCCCCC1	-4.75%
Cc1ccc(NC(=O)/C(=C/c2ccc([N+](=O)[O-])cc2)NC(=O)c2ccccc2)cc1	-1.77%
O=C1CCc2cc(S(=O)(=O)Nc3ccc(C(F)(F)F)cc3)cc3c2N1CC3	-0.158%
CN1CCN(C(=O)C2C3C=CC(C3)C2C(=O)O)CC1 (stereo not drawn)	-0.614%
COc1ccc(NC(=O)/C(Cl)=C(/Cl)S(=O)Cc2ccc(C)cc2)cn1 (stereo not drawn)	-94.7% (active)
O=C(O)CCn1c(O)c(C=C2N=c3ccccc3=N2)sc1=S	-52.2% (active)
O=C(COc1ccccc1)Nc1cc2c3c(c1)CC(=O)N3CCC2	2.82%

Compound	activity change, negative = inhibition
Cc1cccc(-n2ncc(C#N)c2-n2cccc2)c1	2.7%
O=C(NCCS(=O)(=O)NCc1ccc(F)cc1)c1ccccc1	0.252%
CC(C)Cn1c(N2CCN(C(=O)/C=C/c3ccccc3)CC2)nc2ccccc21	-65.4% (active)
Cc1ccc(C)c(OCCC(=O)OCC(=O)NC(=O)NCc2ccccc2)c1	-6.76%
CCCOc1ccc(C(=O)CCC(=O)OC(C)C(=O)Nc2ccc(NC(C)=O)cc2)cc1 (stereo not drawn)	11.7%
CCCNC(=O)c1ccc(N2CCC3(CC2)CC(c2cccc(Br)c2)=NO3)c(NC(=O)c2ccco2)c1	-5.02%
O=C(CCC1CCCCC1)Nc1cc(C(F)(F)F)ccc1N1CCOCC1	3.1%
CCOc1ccc(C(=O)Nc2cc(Cl)ccc2-n2cncn2)cc1OC	-3.95%
COc1cc(C(=O)NN(CCC#N)C2=NS(=O)(=O)c3ccccc32)cc(OC)c1OC	-1.4%
CCc1c(C)nc(N2CCN(Cc3ccccc3)CC2)[nH]c1=O	-0.365%
Cc1ccc(S(=O)(=O)N2CCOCC2)cc1C(=O)Nc1ccccc1N1CCCC1	3.38%
Cc1ccc(NC(=O)NCC(c2cccnc2)N2CCOCC2)cc1 (stereo not drawn)	-69.8% (active)
Cc1ccc(OCC(=O)c2cc(C)n(Cc3ccco3)c2C)c([N+](=O)[O-])n1	-39.8%
CN1CCN(C2Cc3ccc(Cl)cc3Sc3ccc(F)cc32)CC1 (stereo not drawn)	-0.795%
Cc1cccc(C2=N/C(=C/c3cccs3)C(=O)O2)c1	-10.1%
C/C(=N\Nc1nncc2ccccc12)c1ccc(Cl)c([N+](=O)[O-])c1	-54.9% (active)
CCOc1ccc(OCc2cccc(C(=O)N(CC)CC)c2)cc1	-51.8% (active)
COc1ccc(S(=O)(=O)NCC(c2ccco2)N2CCOCC2)cc1 (stereo not drawn)	5.28%
